# NSD2 HMT inh: NSD2 histone methyltransferase inhibitors, primary screen, biochemical, AlphaScreen, single concentration, set 2. NSD2 peptide methylation, 120 min. inhibition, % at 12.5 µM. 310,000 compounds, 0.54% hits. AID 743445, 2014; in the data active means inhibition above about 50%
# Target sequence (O96028 whole entry, looked up): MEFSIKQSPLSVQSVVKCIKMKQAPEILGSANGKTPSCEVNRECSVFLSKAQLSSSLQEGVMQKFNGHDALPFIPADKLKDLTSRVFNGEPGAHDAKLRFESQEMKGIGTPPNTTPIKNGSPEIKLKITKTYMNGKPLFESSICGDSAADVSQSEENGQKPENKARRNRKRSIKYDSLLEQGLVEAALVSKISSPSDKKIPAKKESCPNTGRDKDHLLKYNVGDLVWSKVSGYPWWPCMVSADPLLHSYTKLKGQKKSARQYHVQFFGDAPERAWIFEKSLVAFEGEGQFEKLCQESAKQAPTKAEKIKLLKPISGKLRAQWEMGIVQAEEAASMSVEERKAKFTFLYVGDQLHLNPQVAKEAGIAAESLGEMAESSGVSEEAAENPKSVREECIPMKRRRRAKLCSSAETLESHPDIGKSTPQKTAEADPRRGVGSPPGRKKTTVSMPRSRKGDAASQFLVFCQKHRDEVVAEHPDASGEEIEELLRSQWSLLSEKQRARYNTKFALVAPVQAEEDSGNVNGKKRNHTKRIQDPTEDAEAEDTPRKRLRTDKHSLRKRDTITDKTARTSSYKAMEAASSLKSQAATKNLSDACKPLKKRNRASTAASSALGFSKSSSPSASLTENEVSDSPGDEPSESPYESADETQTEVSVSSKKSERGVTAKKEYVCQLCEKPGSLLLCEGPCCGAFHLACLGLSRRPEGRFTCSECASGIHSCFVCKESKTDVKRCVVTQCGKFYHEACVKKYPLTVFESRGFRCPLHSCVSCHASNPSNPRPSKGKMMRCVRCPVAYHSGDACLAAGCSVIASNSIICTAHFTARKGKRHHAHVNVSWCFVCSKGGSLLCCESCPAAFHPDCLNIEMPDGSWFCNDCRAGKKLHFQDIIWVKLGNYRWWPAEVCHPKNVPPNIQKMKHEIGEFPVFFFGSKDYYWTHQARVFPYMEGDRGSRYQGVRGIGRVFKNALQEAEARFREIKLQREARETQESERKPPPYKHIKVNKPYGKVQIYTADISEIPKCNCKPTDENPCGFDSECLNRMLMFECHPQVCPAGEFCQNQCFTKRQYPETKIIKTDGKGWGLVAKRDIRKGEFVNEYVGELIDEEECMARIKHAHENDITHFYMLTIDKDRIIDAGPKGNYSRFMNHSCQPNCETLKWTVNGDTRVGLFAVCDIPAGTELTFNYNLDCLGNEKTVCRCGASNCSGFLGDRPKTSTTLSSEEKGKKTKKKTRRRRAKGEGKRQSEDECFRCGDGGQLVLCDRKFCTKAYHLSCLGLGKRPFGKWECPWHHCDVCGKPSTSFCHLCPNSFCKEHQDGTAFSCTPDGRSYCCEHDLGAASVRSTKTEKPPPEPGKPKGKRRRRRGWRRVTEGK
# Glyco luc inh: increase of ERlucT glycosylation luciferase signal, primary screen, N-linked glycosylation inhibitor project, D54 ERlucT cells, luminescence, set 2; D54 ERlucT glycosylation luciferase reporter, 24 h; percent of 100 nM tunicamycin response; reporter increase, % at 12.5 µM; 360,000 compounds, 0.23% hits; AID 588692, 2011;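 active means mean luciferase reporter signal, scaled so untreated is 0 and the glycosylation-blocking control 100, at or above a set limit in every replicate; inconclusive means mean reaches the limit but not every replicate does; inactive means mean below the limit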;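 further: luciferase carries N-glycosylation sites so blocking glycosylation raises the light; 0% = median of neutral control wells and 100% = median of 100 nM tunicamycin wells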
# TRPM1 prom inh: inhibitors of MITF-dependent TRPM1 promoter reporter, primary screen, cell-based, SK-MEL-5, single point, luciferase | SK-MEL-5 TRPM1 promoter luciferase, 24 h | inhibition, % at 12.5 µM | 330,000 compounds, 0.83% hits | AID 488899, 2010;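 active means mean inhibition across replicates of 60% or more, whatever share of single replicates reaches that level; inconclusive means some that reach 60%, reason not given; inactive means mean inhibition across replicates below 60%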
# Wnt act: Wnt/beta-catenin pathway activators, primary screen, cell-based, plate reader, single point; Wnt/beta-catenin reporter cell assay, activator; activation, % at 9.35 µM; 300,000 compounds, 1.2% hits; AID 743398, 2014; in the data active means activation above about 30%, passing the limit was not always enough; inconclusive means no clear call, values can overlap the other calls;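 further: 0% = neutral control wells and 100% = positive control wells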
# MITF TRPM1 HTS: activators of MITF-driven TRPM1 promoter reporter, primary screen, cell-based, SK-MEL-5, luciferase, single point; activation, % at 12.5 µM; 300,000 compounds, 0.75% hits; SK-MEL-5 TRPM1-promoter luciferase, 24 h; % of positive control, neutral wells = 0;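 active means mean activation of at least 80% with every replicate also reaching 80%; inconclusive means mean reaches 80% but some replicate falls short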;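 further: 0% = neutral control wells and 100% = parthenolide positive control wells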
# PfHsp90 yeast 2: growth inhibition of PfHsp90-expressing yeast, primary screen, antimalarial PfHsp90 inhibitor project, S. cerevisiae, BacTiter-Glo luminescence, single point, set 2; BacTiter-Glo ATP, 48 h; yeast lacking PDR1 and PDR3 efflux regulators; inhibition, % at 9.4 µM; 310,000 compounds, 0.32% hits;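 active means every replicate shows inhibition above about 80%, whatever the replicate mean, limit read from the data; inconclusive means mean inhibition reaches the set limit but some replicate falls short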;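 further: 0% = DMSO neutral controls and 100% = 20 µM radicicol positive controls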
# * = called active by the depositor; ? = inconclusive; / = no result given. This is a sample that favours compounds with a hit; in the whole collection about 2.9% have one here.
SMILES,NSD2 HMT inh,Glyco luc inh,TRPM1 prom inh,Wnt act,MITF TRPM1 HTS,PfHsp90 yeast 2
CN1CCCC1CCNc1ccc2sc3ccccc3c(=O)c2c1 (stereo unspecified),/,-4,-101,10,108*,19
O=S(=O)(Cc1ccccc1)N1CCN(c2ncccn2)CC1,-5,1,0,1,0,-63
COc1ccc(-c2cn(-c3cccc(C)c3)c(=O)[nH]2)cc1OC,/,2,/,-1,/,-6
C=CCSC(=S)NC1CCS(=O)(=O)C1 (stereo unspecified),0,10,69*,-3,-67,-9
CCOc1cc(/C=C2/C(=N)N3OC(C)=CC3=NC2=O)ccc1OCCOc1ccccc1,/,2,1,3,/,/
Cc1ccc(NCC(=O)N/N=C\c2ccc([N+](=O)[O-])o2)cc1,/,15,68*,2,-67,-6
Cc1ccc(C2=NNC(c3cccc(F)c3)S2)cc1 (stereo unspecified),/,-20,21,6,-19,-12
O=C(c1ccc(Cl)cc1)c1cnc(-c2ccccc2)s1,-2,0,-26,/,/,-2
Cc1ccc(-c2csc(C(C#N)=C3CCCC3)n2)cc1,-6,3,-95,23,98*,-24
Cc1cc(OC(C)C(N)=O)nc(-c2ccccc2)n1 (stereo unspecified),-1,1,6,39*,-4,-10
CCOc1ccccc1-c1nc(-c2ccc(C)nc2OC)no1,1,-1,-92,51*,/,8
O=C(CN1C(=O)C(=O)N(C2CCCC2)C1=O)Nc1ccc(Cl)cc1C(F)(F)F,-1,1,-6,-3,4,-17
Cc1ccc(/C=C/C(=O)OCC(=O)N(CC(C)C)c2c(N)n(Cc3ccccc3)c(=O)[nH]c2=O)o1,-1,3,-5,0,8,2
COc1cc2nc(SCc3ccc(F)cc3)n(Cc3cccs3)c(=N)c2cc1OC,-2,-3,11,/,-13,-20
O=C(Cc1cn2ccsc2n1)OCc1ccccc1,-1,-3,-42,-2,41,11
COc1cc(/C=N/Nc2nc3ccccc3o2)cc(OC)c1O,-1,1,-14,/,/,-9
COc1cccc(CNC(=O)CN2CCCc3ccccc32)c1OC,4,/,/,/,/,/
O=C(C=Cc1ccco1)c1ccco1,0,3,-16,1,16,4
O=c1[nH]nc2c3ccccc3occ1-2,/,/,/,8,/,/
OCCNc1ncnc2c1sc1nc(N3CCOCC3)c3c(c12)CCC3,-2,0,-10,-2,12,-43
COc1ccc2cc1Oc1ccc(cc1)CC1c3c(cc(OC)c4c3Oc3cc5c(cc3O4)CCNC5C2)CCN1C (stereo unspecified),/,-14,109*,/,-109,/
O=C(/C=C/c1ccc(Br)cc1)NC1CCCCCC1,-3,2,-72,13,74,14
CN1/C(=C/c2cc[n+](C)c3ccccc23)C=Cc2ccccc21,/,15,83*,/,-78,34
CN1CCSc2ccc(C(=O)Nc3cc(F)ccc3F)cc21,-13,-7,-96,43*,97*,5
COc1ccc(NC(=O)CCC(=O)N/N=C/c2ccc([N+](=O)[O-])s2)cc1,2,14,72*,/,-72,116*
SMILES,NSD2 HMT inh,Glyco luc inh,TRPM1 prom inh,Wnt act,MITF TRPM1 HTS,PfHsp90 yeast 2
Nc1ccc(-c2nc3c(Cl)cc(N)cc3[nH]2)cc1,6,-12,76*,/,-75,7
Cn1c(=O)cc(OCCCC(=O)NC2CCCC2)c2ccccc21,-2,45*,7,20,/,11
CCOC(=O)Nc1ccc2c(c1)C(=NNC(N)=S)c1ccccc1-2,-2,12,-1,0,4,/
COCc1cc(N2CCNC[C@@H]2C)ccc1N1C[C@@H](C)O[C@@H](C)C1,/,/,/,-1,/,/
Cc1cccc(N2CC(C(=O)NC3CCCCCC3)CC2=O)c1C (stereo unspecified),-3,-1,-6,368*,5,-15
CC(=O)CSc1ccc(-c2nc3cc(C)c(C)cc3[nH]2)cn1,4,-19,83*,-6,-82,-29
COc1ccc(-c2c[n+]3c4n2CCCCC4=C(c2ccccc2)C3)cc1,9,3,78*,/,-78,/
O=C(Nc1nccs1)c1ccc(-c2ccc(F)c(Cl)c2)o1,-1,0,-114,11,113*,6
Brc1cccc(CN2CCN(c3ncc(Cc4ccccc4)cn3)CC2)n1,/,/,/,-5,/,/
COc1ccc(Cc2nc3ccc(C(=O)NCCSC)cc3o2)cc1,-2,0,-38,5,/,28
O=C(C1CCCN1S(=O)(=O)c1ccc(Cl)s1)N1CCc2ccccc2C1 (stereo unspecified),-4,/,/,/,/,/
O=C(Cc1ccccc1)N/N=C/C=C/c1ccccc1[N+](=O)[O-],-1,-2,/,35*,/,/
CCOc1cccc2cc(-c3csc(NC(=O)CCC(=O)NCCN4CCCCC4C)n3)c(=O)oc12 (stereo unspecified),/,-8,-105,-1,110*,8
CN=C1S/C(=C\c2ccc(O)c(Br)c2)C(=O)N1C,2,-1,3,9,-5,28
COc1ccc(Oc2ccc(/C=C/C(=O)c3cccc(OC)c3)cc2[N+](=O)[O-])cc1,-1,50*,1,5,3,36
O=[N+]([O-])c1cc(CN2CCN(c3ccccc3)CC2)c(O)c2ncccc12,4,-8,75*,-5,-74,7
O=c1c(Cl)c(Cl)cnn1Cc1nnc(-c2ccccc2Br)o1,6,-5,95*,-3,-93,-1
O=P(c1ccccc1)(c1ccccc1)c1ccc(O)cc1,-2,0,2,-3,-5,-33
Cc1csc(NC(=O)c2cc3c(s2)CCC3)n1,2,-13,-16,/,16,8
Cc1csc(SCC(=O)Nc2sccc2C(N)=O)n1,-3,-3,-58,6,55,/
COC(=O)c1cc2c(c3c4cc(F)ccc4n(S(=O)(=O)c4ccc(C)cc4)c13)C(=O)N(c1ccc(OC)cc1)C2,/,/,/,9,/,/
O=C1CN(C(=O)CSc2nc3cc(Cl)ccc3c(=O)n2Cc2ccccc2)c2ccccc2N1,-1,-7,-1,-9,-2,-12
Cc1ccc(S(=O)(=O)/N=C2/C=C(C3C(=O)CC(C)(C)CC3=O)C(=O)c3ccccc32)cc1,/,5,-42,63*,/,0
CCC(C)NC(=O)C1CC(=O)N(CCc2ccc(F)cc2)C1 (stereo unspecified),-2,-1,20,1,-20,-2

# Assay outcomes (PubChem BioAssay)
